# About 410 targets per protein were measured; listed, in parts, are those with the strongest signals and a random draw of the rest.
# B1: LlpA (Arthrobacter sp) (protein)
# chain: MGSSHHHHHHSSGLVPRGSHMTLHPETALRPGAAATSPNSRYRLLYQTDGNLVLYGPDGPLWDSGTNGHGAGACIMQADGNLVLYGPNDEYVWDTETDNNPGSRLVIQDDGNAVIYRPDGSPLWATETCQPPGSADSHVLQSGSTLTPTHGIRSANGLYGLLYQTDGNLVFYGPDGPLWDSGTNGRGAGACIMQPDGNLVLYGPHDEYVWDTETDNNPGSRLVIQDDGNAVIYRPDGNPTWVTGTH
# Assays:
# Experiment in all cases: glycan array binding signal (z-score within array); higher = stronger binding
# Conditions in all cases: glycan notation: IUPAC condensed, linker removed
# [1] = molecular target: GlcNAc(b1-3)Gal(b1-4)GlcNAc(b1-3)Gal(b1-4)GlcNAc
# Summary of the method: (§1)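 The binding signal is a Z-score computed within each array and averaged over linkers. Arrays of the same protein sequence at different concentrations or buffers were also averaged together. Data originate from 3228 arrays in the Consortium for Functional Glycomics database, kept only where the protein sequence was available.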
# [2] = molecular target: GlcNAc(b1-3)Gal(b1-4)GlcNAc(b1-3)Gal(b1-4)GlcNAc(b1-2)Man(a1-3)[GlcNAc(b1-3)Gal(b1-4)GlcNAc(b1-3)Gal(b1-4)GlcNAc(b1-2)Man(a1-6)]Man(b1-4)GlcNAc(b1-4)[Fuc(a1-6)]GlcNAc
# Summary of the method: as §1
# [3] = molecular target: GlcNAc(b1-3)Gal(b1-4)GlcNAc(b1-3)Gal(b1-4)GlcNAc(b1-3)Gal(b1-4)GlcNAc(b1-3)Gal(b1-4)GlcNAc(b1-2)Man(a1-3)[GlcNAc(b1-3)Gal(b1-4)GlcNAc(b1-3)Gal(b1-4)GlcNAc(b1-3)Gal(b1-4)GlcNAc(b1-3)Gal(b1-4)GlcNAc(b1-2)Man(a1-6)]Man(b1-4)GlcNAc(b1-4)[Fuc(a1-6)]GlcNAc
# Summary of the method: as §1
# [4] = molecular target: GlcNAc(b1-3)Gal(b1-4)GlcNAc(b1-3)Gal(b1-4)GlcNAc(b1-3)Gal(b1-4)GlcNAc(b1-3)Gal(b1-4)GlcNAc(b1-2)[GlcNAc(b1-3)Gal(b1-4)GlcNAc(b1-3)Gal(b1-4)GlcNAc(b1-3)Gal(b1-4)GlcNAc(b1-3)Gal(b1-4)GlcNAc(b1-6)]Man(a1-6)[GlcNAc(b1-3)Gal(b1-4)GlcNAc(b1-3)Gal(b1-4)GlcNAc(b1-3)Gal(b1-4)GlcNAc(b1-3)Gal(b1-4)GlcNAc(b1-2)Man(a1-3)]Man(b1-4)GlcNAc(b1-4)[Fuc(a1-6)]GlcNAc
# Summary of the method: as §1
# [5] = molecular target: GlcNAc(b1-3)Gal(b1-4)GlcNAc(b1-3)Gal(b1-4)GlcNAc(b1-3)GalNAc
# Summary of the method: as §1
# [6] = molecular target: GlcNAc(b1-3)Gal(b1-4)GlcNAc(b1-6)[Gal(b1-3)]GalNAc
# Summary of the method: as §1
# [7] = molecular target: GlcNAc(b1-3)Man
# Summary of the method: as §1
# [8] = molecular target: GlcNAc(b1-4)GlcNAc(b1-4)GlcNAc(b1-4)GlcNAc(b1-4)GlcNAc
# Summary of the method: as §1
# [9] = molecular target: Man(a1-2)Man(a1-6)[Man(a1-3)]Man(a1-6)[Man(a1-2)Man(a1-2)Man(a1-3)]Man(b1-4)GlcNAc(b1-4)GlcNAc
# Summary of the method: as §1
# [10] = molecular target: MurNAc(b1-4)GlcNAc
# Summary of the method: as §1
# [11] = molecular target: Neu5Ac(a2-3)Gal(b1-3)GalNAc(b1-4)[Neu5Ac(a2-8)Neu5Ac(a2-3)]Gal(b1-4)Glc
# Summary of the method: as §1
# [12] = molecular target: Neu5Ac(a2-3)Gal(b1-3)GlcNAc(b1-2)Man(a1-3)[Neu5Ac(a2-3)Gal(b1-3)GlcNAc(b1-2)Man(a1-6)]Man(b1-4)GlcNAc(b1-4)GlcNAc
# Summary of the method: as §1
# [13] = molecular target: Neu5Ac(a2-3)Gal(b1-3)GlcNAc(b1-6)GalNAc
# Summary of the method: as §1
# [14] = molecular target: Neu5Ac(a2-3)Gal(b1-4)GlcNAc(b1-3)Gal(b1-3)GlcNAc
# Summary of the method: as §1
# [15] = molecular target: Neu5Ac(a2-3)Gal(b1-4)[Fuc(a1-3)]GlcNAc(b1-3)GalNAc
# Summary of the method: as §1
# [16] = molecular target: Neu5Ac(a2-3)[GalNAc(b1-4)]Gal(b1-4)Glc
# Summary of the method: as §1
# [17] = molecular target: Neu5Ac(a2-6)Gal(b1-4)GlcNAc(b1-2)Man(a1-3)[Gal(b1-4)GlcNAc(b1-2)Man(a1-6)]Man(b1-4)GlcNAc(b1-4)GlcNAc
# Summary of the method: as §1
# [18] = molecular target: Neu5Ac(a2-6)Gal(b1-4)GlcNAc(b1-2)Man(a1-3)[Neu5Ac(a2-6)Gal(b1-4)GlcNAc(b1-2)Man(a1-6)]Man(b1-4)GlcNAc(b1-4)[Fuc(a1-6)]GlcNAc
# Summary of the method: as §1
# [19] = molecular target: Neu5Ac(a2-6)Gal(b1-4)GlcNAc(b1-2)Man(a1-6)Man(b1-4)GlcNAc(b1-4)GlcNAc
# Summary of the method: as §1
# [20] = molecular target: Neu5Ac(a2-6)Gal(b1-4)GlcNAc(b1-3)Gal(b1-3)GlcNAc
# Summary of the method: as §1
# [21] = molecular target: Neu5Ac(a2-6)Gal(b1-4)GlcNAc(b1-3)Gal(b1-4)GlcNAc(b1-3)Gal(b1-4)GlcNAc(b1-2)Man(a1-3)[Neu5Ac(a2-6)Gal(b1-4)GlcNAc(b1-3)Gal(b1-4)GlcNAc(b1-3)Gal(b1-4)GlcNAc(b1-2)Man(a1-6)]GalNAc
# Summary of the method: as §1
# [22] = molecular target: Neu5Ac(a2-6)Gal(b1-4)GlcNAc(b1-3)Gal(b1-4)GlcNAc(b1-3)GalNAc
# Summary of the method: as §1
# [23] = molecular target: Neu5Ac(a2-6)Gal(b1-4)GlcNAc(b1-3)Gal(b1-4)GlcNAc(b1-3)[Neu5Ac(a2-6)Gal(b1-4)GlcNAc(b1-3)Gal(b1-4)GlcNAc(b1-6)]GalNAc
# Summary of the method: as §1
# [24] = molecular target: Neu5Ac(a2-8)Neu5Ac(a2-3)Gal(b1-3)GalNAc(b1-4)[Neu5Ac(a2-8)Neu5Ac(a2-3)]Gal(b1-4)Glc
# Summary of the method: as §1
# [25] = molecular target: Neu5Ac(a2-8)Neu5Ac(a2-3)[Gal(b1-3)GalNAc(b1-4)]Gal(b1-4)Glc
# Summary of the method: as §1
# [26] = molecular target: Neu5Ac9Ac(a2-6)Gal(b1-4)GlcNAc
# Summary of the method: as §1
# [27] = molecular target: Neu5Gc(a2-6)Gal(b1-4)GlcNAc
# Summary of the method: as §1
# [28] = molecular target: Neu5Gc(a2-8)Neu5Ac(a2-3)Gal(b1-4)GlcNAc
# Summary of the method: as §1
binder,measurement,setting,value
B1,glycan array binding signal (z-score),[1],-0.689
same,glycan array binding signal (z-score),[2],2.11
same,glycan array binding signal (z-score),[3],2.07
same,glycan array binding signal (z-score),[4],1.82
same,glycan array binding signal (z-score),[5],0.18
same,glycan array binding signal (z-score),[6],-0.319
same,glycan array binding signal (z-score),[7],1.02
same,glycan array binding signal (z-score),[8],0.068
same,glycan array binding signal (z-score),[9],0.31
same,glycan array binding signal (z-score),[10],-0.798
same,glycan array binding signal (z-score),[11],-0.752
same,glycan array binding signal (z-score),[12],-0.65
same,glycan array binding signal (z-score),[13],0.849
same,glycan array binding signal (z-score),[14],0.273
same,glycan array binding signal (z-score),[15],1.8
same,glycan array binding signal (z-score),[16],0.446
same,glycan array binding signal (z-score),[17],-0.376
same,glycan array binding signal (z-score),[18],2.31
same,glycan array binding signal (z-score),[19],0.4
same,glycan array binding signal (z-score),[20],-0.33
same,glycan array binding signal (z-score),[21],2.47
same,glycan array binding signal (z-score),[22],0.214
same,glycan array binding signal (z-score),[23],0.568
same,glycan array binding signal (z-score),[24],1.98
same,glycan array binding signal (z-score),[25],0.321
same,glycan array binding signal (z-score),[26],0.62
same,glycan array binding signal (z-score),[27],-0.005
same,glycan array binding signal (z-score),[28],-0.504
